# Reference: article PMC7862700, “An all-to-all approach to the identification of sequence-specific readers for epigenetic DNA modifications on cytosine”
# Legend:
# Assay in all cases: DAPPL (digital affinity profiling via proximity ligation, sequencing); 10 mM Tris-HCl pH 7.5, 50 mM NaCl, 1 mM DTT, 4% glycerol, room temperature, 30 min; GST-TFs on glutathione beads, 16-mer random dsDNA library, 0.1% formaldehyde crosslink after washing; high values mean tight binding
# FEV = molecular target: T1, FEV (Homo sapiens, UniProt Q99581 1-238); settings: protein: recombinant; tags: N-terminal GST; dsDNA, one strand shown
# T1 sequence: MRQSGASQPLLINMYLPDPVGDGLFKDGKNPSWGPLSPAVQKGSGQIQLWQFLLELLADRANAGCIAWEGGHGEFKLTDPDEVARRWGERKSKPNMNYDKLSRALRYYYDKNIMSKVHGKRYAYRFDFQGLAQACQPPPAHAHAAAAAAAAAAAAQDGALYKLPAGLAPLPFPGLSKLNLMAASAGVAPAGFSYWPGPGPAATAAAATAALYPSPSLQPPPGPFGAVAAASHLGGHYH
# Method in brief: (§1)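 Beads coated with glutathione captured GST-fused human transcription factors that had been expressed in yeast, and the factors were then given DNA barcodes and pooled with a tag-only sample. The pools were incubated with 200 nmole of a random double-stranded 16-mer DNA library in Tris/NaCl/DTT/glycerol buffer for 30 min at room temperature, washed, crosslinked with 0.1% formaldehyde and proximity-ligated with BsaI/T4 ligase at 37 °C for 1 h. PCR amplification and Illumina NextSeq500 sequencing came last. Binding signal is each hexamer's read frequency for a factor divided by its frequency for the tag-only sample.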
# ETV5 = ETV5 (Homo sapiens, UniProt P41161 1-510); settings: protein: recombinant; tags: N-terminal GST; dsDNA, one strand shown
# Method in brief: as §1
# HSF1 = HSF1 (Homo sapiens, UniProt Q00613 1-529); settings: protein: recombinant; tags: N-terminal GST; chain copies: 3; dsDNA, one strand shown
# Method in brief: as §1
# SPIC = molecular target: T2, SPIC (Homo sapiens, UniProt Q8N5J4 1-248); settings: protein: recombinant; tags: N-terminal GST; dsDNA, one strand shown
# T2 sequence: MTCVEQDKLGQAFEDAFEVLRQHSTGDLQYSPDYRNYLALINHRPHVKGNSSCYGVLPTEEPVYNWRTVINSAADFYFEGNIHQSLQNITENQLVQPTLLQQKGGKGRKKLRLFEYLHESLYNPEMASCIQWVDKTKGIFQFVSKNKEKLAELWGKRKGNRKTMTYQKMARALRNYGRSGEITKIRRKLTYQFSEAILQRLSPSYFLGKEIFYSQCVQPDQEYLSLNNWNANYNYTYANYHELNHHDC
# Method in brief: as §1
# ELF4 = ELF4 (Homo sapiens, UniProt Q99607 1-663); settings: protein: recombinant; tags: N-terminal GST; dsDNA, one strand shown
# Method in brief: as §1
# ELK4 = molecular target: T3, ELK4 (Homo sapiens, UniProt P28324-2 1-405); settings: protein: recombinant; tags: N-terminal GST; dsDNA, one strand shown
# T3 sequence: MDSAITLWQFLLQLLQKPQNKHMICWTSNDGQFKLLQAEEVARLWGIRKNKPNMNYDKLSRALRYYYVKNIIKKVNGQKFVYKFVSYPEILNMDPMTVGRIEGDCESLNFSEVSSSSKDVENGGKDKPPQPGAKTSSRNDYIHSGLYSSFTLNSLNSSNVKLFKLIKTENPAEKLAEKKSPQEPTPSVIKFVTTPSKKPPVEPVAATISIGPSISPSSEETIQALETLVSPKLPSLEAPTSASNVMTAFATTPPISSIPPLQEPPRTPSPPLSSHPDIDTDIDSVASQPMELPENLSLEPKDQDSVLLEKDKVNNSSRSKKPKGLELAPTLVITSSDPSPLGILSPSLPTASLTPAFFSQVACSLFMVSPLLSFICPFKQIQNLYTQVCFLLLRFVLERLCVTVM
# Method in brief: as §1
# ETV2 = molecular target: T4, ETV2 (Homo sapiens, UniProt O00321 1-342); settings: protein: recombinant; tags: N-terminal GST; dsDNA, one strand shown
# T4 sequence: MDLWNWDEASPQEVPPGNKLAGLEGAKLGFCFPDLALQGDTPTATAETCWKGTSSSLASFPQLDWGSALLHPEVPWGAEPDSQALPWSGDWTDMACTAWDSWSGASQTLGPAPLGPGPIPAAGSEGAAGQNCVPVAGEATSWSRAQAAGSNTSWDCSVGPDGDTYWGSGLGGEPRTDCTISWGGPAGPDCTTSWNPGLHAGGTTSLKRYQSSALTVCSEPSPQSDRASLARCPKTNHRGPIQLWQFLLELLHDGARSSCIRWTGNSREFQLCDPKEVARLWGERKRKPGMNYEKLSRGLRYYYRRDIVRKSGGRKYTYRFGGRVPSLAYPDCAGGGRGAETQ
# Method in brief: as §1
# ELF3 = molecular target: T5, ELF3 (Homo sapiens, UniProt P78545 1-371); settings: protein: recombinant; tags: N-terminal GST; dsDNA, one strand shown
# T5 sequence: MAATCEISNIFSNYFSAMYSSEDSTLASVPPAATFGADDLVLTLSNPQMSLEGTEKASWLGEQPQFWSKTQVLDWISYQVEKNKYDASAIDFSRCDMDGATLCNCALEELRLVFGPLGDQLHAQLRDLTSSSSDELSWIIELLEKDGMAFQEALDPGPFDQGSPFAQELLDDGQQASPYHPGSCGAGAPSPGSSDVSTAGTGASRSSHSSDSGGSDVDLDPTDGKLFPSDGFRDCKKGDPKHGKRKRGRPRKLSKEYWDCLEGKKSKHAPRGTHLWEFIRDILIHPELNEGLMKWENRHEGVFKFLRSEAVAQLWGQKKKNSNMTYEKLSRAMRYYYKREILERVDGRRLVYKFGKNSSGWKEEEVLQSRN
# Method in brief: as §1
# CRX = CRX (Homo sapiens, UniProt O43186 1-299); settings: protein: recombinant; tags: N-terminal GST; dsDNA, one strand shown
# Method in brief: as §1
# ETV1 = ETV1 (Homo sapiens, UniProt P50549 1-477); settings: protein: recombinant; tags: N-terminal GST; dsDNA, one strand shown
# Method in brief: as §1
# ERF = molecular target: T6, ERF (Homo sapiens, UniProt P50548 1-548); settings: protein: recombinant; tags: N-terminal GST; dsDNA, one strand shown
# T6 sequence: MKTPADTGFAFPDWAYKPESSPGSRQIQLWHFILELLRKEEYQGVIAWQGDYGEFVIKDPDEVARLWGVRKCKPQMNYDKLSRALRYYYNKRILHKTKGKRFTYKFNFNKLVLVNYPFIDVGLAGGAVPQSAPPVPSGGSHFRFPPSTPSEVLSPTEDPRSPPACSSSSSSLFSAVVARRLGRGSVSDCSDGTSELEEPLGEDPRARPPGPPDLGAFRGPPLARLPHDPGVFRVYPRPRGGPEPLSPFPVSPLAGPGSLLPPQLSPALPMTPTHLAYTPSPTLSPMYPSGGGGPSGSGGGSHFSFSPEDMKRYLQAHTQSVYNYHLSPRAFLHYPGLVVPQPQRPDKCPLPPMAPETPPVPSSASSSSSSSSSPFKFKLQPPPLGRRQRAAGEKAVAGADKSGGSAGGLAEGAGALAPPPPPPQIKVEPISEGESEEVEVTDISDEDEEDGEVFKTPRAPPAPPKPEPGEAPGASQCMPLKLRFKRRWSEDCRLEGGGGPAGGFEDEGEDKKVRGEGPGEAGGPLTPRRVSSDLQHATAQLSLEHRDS
# Method in brief: as §1
# ETV3L = molecular target: T7, ETV3L (Homo sapiens, UniProt Q6ZN32 1-361); settings: protein: recombinant; tags: N-terminal GST; dsDNA, one strand shown
# T7 sequence: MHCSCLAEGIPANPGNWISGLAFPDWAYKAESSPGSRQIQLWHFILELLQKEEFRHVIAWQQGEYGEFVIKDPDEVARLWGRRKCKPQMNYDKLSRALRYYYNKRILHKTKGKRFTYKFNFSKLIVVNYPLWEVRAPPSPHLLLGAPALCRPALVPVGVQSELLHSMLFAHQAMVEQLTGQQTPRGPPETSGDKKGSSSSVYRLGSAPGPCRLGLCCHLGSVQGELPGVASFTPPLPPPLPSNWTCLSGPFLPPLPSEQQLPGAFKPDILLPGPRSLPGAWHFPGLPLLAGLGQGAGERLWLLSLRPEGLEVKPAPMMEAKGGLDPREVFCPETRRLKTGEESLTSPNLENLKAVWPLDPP
# Method in brief: as §1
# ETS2 = molecular target: T8, ETS2 (Homo sapiens, UniProt P15036 1-469); settings: protein: recombinant; tags: N-terminal GST; dsDNA, one strand shown
# T8 sequence: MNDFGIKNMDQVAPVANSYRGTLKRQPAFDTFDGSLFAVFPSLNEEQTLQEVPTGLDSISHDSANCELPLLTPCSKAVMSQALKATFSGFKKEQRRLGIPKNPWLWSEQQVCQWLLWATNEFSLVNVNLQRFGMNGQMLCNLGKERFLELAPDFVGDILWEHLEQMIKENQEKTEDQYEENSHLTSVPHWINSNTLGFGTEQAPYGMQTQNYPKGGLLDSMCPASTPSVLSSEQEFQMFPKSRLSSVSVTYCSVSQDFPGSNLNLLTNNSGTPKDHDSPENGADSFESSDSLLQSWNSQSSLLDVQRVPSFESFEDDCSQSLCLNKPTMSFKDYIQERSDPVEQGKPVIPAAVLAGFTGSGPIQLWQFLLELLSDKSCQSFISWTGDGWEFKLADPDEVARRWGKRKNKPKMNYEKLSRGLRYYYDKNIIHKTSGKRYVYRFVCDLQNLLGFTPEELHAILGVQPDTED
# Method in brief: as §1
# SPDEF = molecular target: T9, SPDEF (Homo sapiens, UniProt O95238 1-335); settings: protein: recombinant; tags: N-terminal GST; dsDNA, one strand shown
# T9 sequence: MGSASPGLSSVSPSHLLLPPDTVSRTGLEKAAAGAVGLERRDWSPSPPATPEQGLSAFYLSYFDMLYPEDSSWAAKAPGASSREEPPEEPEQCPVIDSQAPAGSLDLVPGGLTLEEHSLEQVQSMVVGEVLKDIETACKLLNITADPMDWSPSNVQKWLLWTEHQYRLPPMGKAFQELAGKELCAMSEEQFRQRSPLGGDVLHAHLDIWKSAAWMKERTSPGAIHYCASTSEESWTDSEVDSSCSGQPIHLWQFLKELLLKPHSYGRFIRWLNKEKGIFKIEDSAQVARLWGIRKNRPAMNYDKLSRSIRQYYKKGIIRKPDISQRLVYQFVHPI
# Method in brief: as §1
# ETV7 = molecular target: T10, ETV7 (Homo sapiens, UniProt Q9Y603 1-341); settings: protein: recombinant; tags: N-terminal GST; dsDNA, one strand shown
# T10 sequence: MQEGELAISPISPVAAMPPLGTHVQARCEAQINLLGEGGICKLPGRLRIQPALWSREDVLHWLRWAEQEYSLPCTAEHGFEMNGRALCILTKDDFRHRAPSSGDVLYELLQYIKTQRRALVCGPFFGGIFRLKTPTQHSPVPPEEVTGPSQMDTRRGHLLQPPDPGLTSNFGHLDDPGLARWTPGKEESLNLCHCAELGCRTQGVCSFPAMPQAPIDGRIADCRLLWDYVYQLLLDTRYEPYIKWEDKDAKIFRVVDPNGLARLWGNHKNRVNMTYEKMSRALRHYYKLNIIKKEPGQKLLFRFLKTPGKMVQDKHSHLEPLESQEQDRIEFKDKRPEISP
# Method in brief: as §1
# ELF5 = molecular target: T11, ELF5 (Homo sapiens, UniProt Q9UKW6-2 1-255); settings: protein: recombinant; tags: N-terminal GST; dsDNA, one strand shown
# T11 sequence: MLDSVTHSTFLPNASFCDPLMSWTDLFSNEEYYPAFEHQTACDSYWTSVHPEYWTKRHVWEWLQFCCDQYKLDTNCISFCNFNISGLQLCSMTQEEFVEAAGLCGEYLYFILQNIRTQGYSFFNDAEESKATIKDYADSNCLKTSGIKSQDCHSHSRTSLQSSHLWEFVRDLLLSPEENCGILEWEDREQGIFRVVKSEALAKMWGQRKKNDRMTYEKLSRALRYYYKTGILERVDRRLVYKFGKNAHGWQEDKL
# Method in brief: as §1
# ETV3 = molecular target: T12, ETV3 (Homo sapiens, UniProt P41162-2 1-143); settings: protein: recombinant; tags: N-terminal GST; dsDNA, one strand shown
# T12 sequence: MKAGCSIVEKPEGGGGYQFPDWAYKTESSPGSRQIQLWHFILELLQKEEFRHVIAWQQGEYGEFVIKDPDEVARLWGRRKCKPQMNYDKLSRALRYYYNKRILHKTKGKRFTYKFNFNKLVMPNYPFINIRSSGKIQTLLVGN
# Method in brief: as §1
# ETV6 = ETV6 (Homo sapiens, UniProt P41212 1-452); settings: protein: recombinant; tags: N-terminal GST; dsDNA, one strand shown
# Method in brief: as §1
# ETV5, sequence (P41161 whole entry): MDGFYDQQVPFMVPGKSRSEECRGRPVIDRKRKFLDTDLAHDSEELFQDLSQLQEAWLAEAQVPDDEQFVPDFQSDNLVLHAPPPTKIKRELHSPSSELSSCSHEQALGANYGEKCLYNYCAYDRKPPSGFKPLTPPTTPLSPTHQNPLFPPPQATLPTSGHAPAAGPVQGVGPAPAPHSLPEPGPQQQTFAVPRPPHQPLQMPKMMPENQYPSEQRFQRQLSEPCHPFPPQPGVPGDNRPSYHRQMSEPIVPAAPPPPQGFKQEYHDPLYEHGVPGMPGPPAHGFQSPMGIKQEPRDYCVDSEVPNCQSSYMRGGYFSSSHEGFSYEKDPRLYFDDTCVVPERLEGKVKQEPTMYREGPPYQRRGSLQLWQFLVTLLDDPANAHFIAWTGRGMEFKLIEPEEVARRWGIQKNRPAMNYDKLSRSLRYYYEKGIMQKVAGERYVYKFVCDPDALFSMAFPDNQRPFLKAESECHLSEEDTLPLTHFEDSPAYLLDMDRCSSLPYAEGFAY
# ETV6, sequence (P41212 whole entry): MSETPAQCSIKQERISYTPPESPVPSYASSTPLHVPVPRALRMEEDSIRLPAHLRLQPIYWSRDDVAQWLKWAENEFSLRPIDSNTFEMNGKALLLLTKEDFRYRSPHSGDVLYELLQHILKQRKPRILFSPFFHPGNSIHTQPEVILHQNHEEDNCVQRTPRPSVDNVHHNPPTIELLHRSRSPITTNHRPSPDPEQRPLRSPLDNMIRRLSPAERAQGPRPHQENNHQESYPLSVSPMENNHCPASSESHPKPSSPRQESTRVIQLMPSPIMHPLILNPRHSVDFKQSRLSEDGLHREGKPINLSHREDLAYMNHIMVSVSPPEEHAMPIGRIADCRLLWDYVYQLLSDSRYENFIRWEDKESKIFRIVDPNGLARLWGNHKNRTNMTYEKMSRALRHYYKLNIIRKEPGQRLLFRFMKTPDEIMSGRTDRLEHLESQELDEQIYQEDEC
# ELF4, sequence (Q99607 whole entry): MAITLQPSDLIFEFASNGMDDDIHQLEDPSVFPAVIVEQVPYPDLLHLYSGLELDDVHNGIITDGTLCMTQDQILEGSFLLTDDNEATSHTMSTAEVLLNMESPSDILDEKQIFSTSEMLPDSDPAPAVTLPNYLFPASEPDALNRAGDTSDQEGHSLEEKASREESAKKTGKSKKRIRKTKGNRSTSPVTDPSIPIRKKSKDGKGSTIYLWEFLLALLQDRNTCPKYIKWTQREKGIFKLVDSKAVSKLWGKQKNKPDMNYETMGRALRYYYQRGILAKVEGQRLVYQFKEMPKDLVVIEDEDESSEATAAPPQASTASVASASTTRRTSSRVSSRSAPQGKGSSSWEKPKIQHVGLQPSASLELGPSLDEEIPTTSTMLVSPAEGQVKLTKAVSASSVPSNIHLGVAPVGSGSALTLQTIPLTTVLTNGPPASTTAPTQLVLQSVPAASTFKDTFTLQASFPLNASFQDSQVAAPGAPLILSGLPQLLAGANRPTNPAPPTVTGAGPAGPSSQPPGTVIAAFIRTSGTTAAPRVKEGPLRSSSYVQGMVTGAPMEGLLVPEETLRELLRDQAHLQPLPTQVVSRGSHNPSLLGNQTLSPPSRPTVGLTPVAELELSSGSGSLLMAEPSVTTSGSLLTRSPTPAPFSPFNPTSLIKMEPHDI
# CRX, sequence (O43186 whole entry): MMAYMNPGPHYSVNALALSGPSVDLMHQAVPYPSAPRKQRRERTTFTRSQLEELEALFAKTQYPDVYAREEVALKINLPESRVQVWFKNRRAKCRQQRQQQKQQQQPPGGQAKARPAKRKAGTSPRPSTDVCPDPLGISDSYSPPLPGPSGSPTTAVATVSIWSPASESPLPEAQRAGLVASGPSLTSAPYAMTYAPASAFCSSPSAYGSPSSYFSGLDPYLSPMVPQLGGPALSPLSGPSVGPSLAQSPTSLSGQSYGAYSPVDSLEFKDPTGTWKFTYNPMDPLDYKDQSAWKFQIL
# HSF1, sequence (Q00613 whole entry): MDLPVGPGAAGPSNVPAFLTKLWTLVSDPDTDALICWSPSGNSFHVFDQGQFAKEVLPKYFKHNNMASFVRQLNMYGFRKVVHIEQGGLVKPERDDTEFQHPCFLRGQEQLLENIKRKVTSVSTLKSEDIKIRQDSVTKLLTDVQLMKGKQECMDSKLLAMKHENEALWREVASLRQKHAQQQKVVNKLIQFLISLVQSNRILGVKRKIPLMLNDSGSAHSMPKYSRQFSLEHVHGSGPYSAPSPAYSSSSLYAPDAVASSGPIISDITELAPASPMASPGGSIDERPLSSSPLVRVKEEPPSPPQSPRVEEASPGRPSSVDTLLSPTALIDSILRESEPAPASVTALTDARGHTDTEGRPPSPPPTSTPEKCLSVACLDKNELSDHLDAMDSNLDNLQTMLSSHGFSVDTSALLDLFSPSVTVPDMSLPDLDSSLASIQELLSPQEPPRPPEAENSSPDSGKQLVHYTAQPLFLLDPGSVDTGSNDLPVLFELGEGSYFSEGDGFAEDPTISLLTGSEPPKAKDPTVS
# ETV1, sequence (P50549 whole entry): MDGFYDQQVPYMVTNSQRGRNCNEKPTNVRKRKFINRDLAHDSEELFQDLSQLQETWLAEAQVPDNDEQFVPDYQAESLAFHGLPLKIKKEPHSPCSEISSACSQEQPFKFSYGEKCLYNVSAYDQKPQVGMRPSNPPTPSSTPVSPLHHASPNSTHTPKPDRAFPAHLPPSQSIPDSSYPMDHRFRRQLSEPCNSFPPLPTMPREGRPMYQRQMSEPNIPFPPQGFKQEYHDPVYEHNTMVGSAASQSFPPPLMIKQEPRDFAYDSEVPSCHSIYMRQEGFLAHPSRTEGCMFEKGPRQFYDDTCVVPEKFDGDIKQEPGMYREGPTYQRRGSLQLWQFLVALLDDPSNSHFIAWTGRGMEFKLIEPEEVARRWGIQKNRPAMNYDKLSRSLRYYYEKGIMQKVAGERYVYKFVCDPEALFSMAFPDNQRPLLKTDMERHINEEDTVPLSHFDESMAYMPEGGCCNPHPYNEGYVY
sequence,measurement,setting,value
CTTATA,binding signal,FEV,"1.31 fold enrichment (6-mer frequency, TF over GST control)"
same,binding signal,ETV5,"1.29 fold enrichment (6-mer frequency, TF over GST control)"
same,binding signal,HSF1,"1.65 fold enrichment (6-mer frequency, TF over GST control)"
same,binding signal,SPIC,"1.34 fold enrichment (6-mer frequency, TF over GST control)"
same,binding signal,ELF4,"1.32 fold enrichment (6-mer frequency, TF over GST control)"
same,binding signal,ELK4,"1.38 fold enrichment (6-mer frequency, TF over GST control)"
same,binding signal,ETV2,"1.15 fold enrichment (6-mer frequency, TF over GST control)"
same,binding signal,ELF3,"1.37 fold enrichment (6-mer frequency, TF over GST control)"
same,binding signal,CRX,"2.27 fold enrichment (6-mer frequency, TF over GST control)"
same,binding signal,ETV1,"1.49 fold enrichment (6-mer frequency, TF over GST control)"
same,binding signal,ERF,"1.29 fold enrichment (6-mer frequency, TF over GST control)"
same,binding signal,ETV3L,"1.35 fold enrichment (6-mer frequency, TF over GST control)"
same,binding signal,ETS2,"1.41 fold enrichment (6-mer frequency, TF over GST control)"
same,binding signal,SPDEF,"1.51 fold enrichment (6-mer frequency, TF over GST control)"
same,binding signal,ETV7,"1.39 fold enrichment (6-mer frequency, TF over GST control)"
same,binding signal,ELF5,"1.48 fold enrichment (6-mer frequency, TF over GST control)"
same,binding signal,ETV3,"1.28 fold enrichment (6-mer frequency, TF over GST control)"
same,binding signal,ETV6,"1.33 fold enrichment (6-mer frequency, TF over GST control)"
